Compound activity deposited in PubChem by Broad Institute.
C diff growth: blocks growth of Clostridium difficile; Clostridium difficile clinical isolate growth, OD600, 24 h; hits give low values; AID 1259249; hit rate 0.25% among 86,000; growth activity, negative = inhibition, % at 16 µg/mL (by protocol);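 active = mean growth activity at or below -80% and every replicate also at or below -80%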;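 also: 0% = DMSO wells and -100% = levofloxacin 16 µg/mL wells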
Active calls of the source: *; ! = a repeat was not active. Many of the other results were omitted from the sample, so hits are more common in it than they were.

SMILES	C diff growth
CO[C@H]1CN(C)C(=O)c2cc(NC(=O)Nc3ccc(Cl)c(Cl)c3)ccc2OC[C@@H](C)NC[C@@H]1C	-95.9*
O=S(=O)(c1ccccc1)N1C[C@@H]2N[C@H](C1)C2c1ccc(-c2ccccc2)cc1 (some centres undefined)	55.7
Cc1ccc(-c2ccc([C@H]3[C@H]4CN(C(=O)Nc5cccc(F)c5)CCCCN4[C@H]3CO)cc2)cc1	48.0
O=C(C[C@@H]1CC[C@H]2[C@@H](COC[C@H](O)CN2C(=O)Nc2ccc(F)cc2)O1)NCC1CC1	29.0
COc1ccc(S(=O)(=O)N2CC[C@H]3[C@@H](CO)N(C)c4ccc(C5=CCCCC5)cc4[C@H]32)cc1	4.3
N#Cc1ccc(-c2ccc3c(c2)[C@H]2[C@H](CCN2C(=O)c2ccc(F)cc2)[C@@H](CO)N3)cc1	11.4
O=C(Nc1ccc(F)cc1)N1C[C@@H]2N[C@H](C1)C2c1ccc(-c2cccnc2)cc1 (some centres undefined)	-4.5
COc1ccc2c3c([nH]c2c1)[C@@H](CO)N(C(=O)NC1CCCC1)CC31CCN(C(=O)Nc2cccc(F)c2)CC1	-3.5
COCCNC(=O)C[C@H]1CC[C@@H]2[C@@H](COc3ccc(NC(=O)Cc4ccccc4)cc3C(=O)N2C)O1	32.0
C[C@H]1CN([C@@H](C)CO)S(=O)(=O)c2ccc(/C=C/c3ccccc3)cc2O[C@H]1CN(C)Cc1ccc(C(=O)O)cc1	1.3
C[C@H](CO)N1C[C@H](C)[C@@H](CN(C)C(=O)C2CCCCC2)OCCCC[C@H](C)Oc2ccc(NS(=O)(=O)c3cn(C)cn3)cc2C1=O	4.7
O=C(Cc1cccnc1)N1CC(=O)N2[C@@H](CO)[C@H](c3ccc(C#CC4CCCC4)cc3)[C@@H]2C1	-2.8
CN(C)CC(=O)N[C@H]1CC[C@H](CCNC(=O)Nc2ccc(Cl)cc2)O[C@H]1CO	1.5
COc1ccc(-c2ccc(C3[C@@H]4CN(S(=O)(=O)c5cccc(C)c5)C[C@H]3N4)cc2)cc1 (some centres undefined)	-4.3
COc1cccc(CN2[C@@H]3CNC[C@H]2[C@H]3c2ccc(-c3ccccc3OC)cc2)c1	-8.1
COc1ccc(C#Cc2ccc([C@@H]3[C@H]4CN(Cc5ccccc5F)CCCCN4[C@H]3CO)cc2)cc1	-94.2*
O=C(NCC[C@@H]1CC[C@@H](NC(=O)C2CC2)[C@@H](CO)O1)Nc1ccc(Cl)cc1	-3.8
O=C(NCC[C@H]1CC[C@H](NC(=O)C2CC2)[C@H](CO)O1)Nc1ccc(Cl)cc1	2.3
COc1ccc2c3c([nH]c2c1)[C@@H](CO)N(C)CC31CN(C(=O)c2cccnc2)C1	4.4
O=C(NCC[C@@H]1CC[C@H](NC(=O)C2CC2)[C@H](CO)O1)Nc1ccc(C(F)(F)F)cc1	-95.1*
COCC#Cc1ccc([C@@H]2[C@@H](CO)N3CCCCN(Cc4ccccc4F)C[C@H]23)cc1	0.0
COc1ccccc1CN1CC[C@H]2[C@H](CO)Nc3ccc(-c4cccc(F)c4)cc3[C@H]21	-1.8
CC(C)NC(=O)N(C)C[C@@H]1Oc2ncc(C#CC3CCCCC3)cc2C(=O)N([C@H](C)CO)C[C@@H]1C	-4.2
COc1ccc(C#Cc2ccc([C@@H]3[C@H](CO)N4CCCCN(C(=O)Nc5ccc(F)cc5)C[C@@H]34)cc2)cc1	-93.1*
C[C@H]1CN([C@@H](C)CO)C(=O)c2cccc(NC(=O)Nc3ccccc3)c2O[C@@H]1CN(C)Cc1ccc(-c2ccccc2)cc1	-0.4
SMILES	C diff growth
CC(C)CC#Cc1ccc([C@H]2[C@H]3CN(C(=O)Nc4ccccc4)CCCCN3[C@H]2CO)cc1	30.4
CCN1[C@@H]2c3ccc(C4=CCCC4)c(=O)n3C[C@@H]2[C@@H](CO)[C@@H]1C(=O)NCCCN(C)C	-3.7
COc1ccc(NC(=O)N2[C@@H]3CNC[C@H]2C3c2ccc(-c3ccc(OC)cc3)cc2)cc1 (some centres undefined)	-10.8
N#Cc1ccc(-c2ccc3c(c2)[C@H]2[C@H](CCN2C(=O)c2ccncc2)[C@H](CO)N3)cc1	-80.5*
C[C@H]1CN([C@@H](C)CO)C(=O)c2cccc(NC(=O)Nc3ccc(F)cc3)c2O[C@@H]1CN(C)Cc1ccc(-c2ccccc2)cc1	-3.5
CN1c2ccc(Br)cc2[C@H]2[C@H](CCN2C(=O)Nc2cccc(F)c2)[C@H]1CO	30.8
COc1ccccc1CN1CC[C@H]2[C@H](CO)Nc3ccc(C#Cc4ccccc4)cc3[C@H]21	-99.6*
C[C@H](CO)N1C[C@H](C)[C@H](CN(C)Cc2ccc(Oc3ccccc3)cc2)Oc2ccc(NC(=O)C3CCCCC3)cc2C1=O	17.7
COc1ccc2c3c([nH]c2c1)[C@@H](CO)N(C(=O)Nc1ccc(F)cc1)CC31CN(S(=O)(=O)c2cccs2)C1	-94.7*
COc1ccc2c3c(n(C)c2c1)[C@H](CO)N(CC1CC1)CC31CN(S(=O)(=O)c2cccs2)C1	9.5
CN1c2ccc(Br)cc2[C@@H]2[C@@H](CCN2C(=O)Nc2ccc(F)cc2)[C@H]1CO	-98.3*
O=C(C[C@H]1CC[C@H]2[C@@H](COC[C@@H](O)CN2C(=O)Nc2ccc(F)cc2)O1)NCC1CC1	1.6
O=C([C@@H]1[C@@H](CO)[C@@H]2Cn3c(ccc(-c4cccnc4)c3=O)[C@H]1N2CC1CC1)N1CCCCC1	0.6
CN1C(=O)c2cc(NC(=O)c3ccc(F)c(F)c3)ccc2OC[C@@H]2O[C@@H](CC(=O)N3CCOCC3)CC[C@H]21	-5.1
COc1cccc(-c2cnc3c(c2)C(=O)N([C@H](C)CO)C[C@H](C)[C@H](CN(C)Cc2ccc(C(=O)O)cc2)O3)c1	-2.1
C[C@H]1CN([C@@H](C)CO)C(=O)c2cc(NC(=O)C3CCCCC3)ccc2O[C@H]1CN(C)C	2.2
O=C(c1ccccc1)N1CC[C@@H]2[C@@H](CO)Nc3ccc(C#Cc4ccccc4F)cc3[C@@H]21	90.8
CN1C(=O)c2cc(NC(=O)c3cnccn3)ccc2OC[C@@H]2O[C@H](CC(=O)NCC3CC3)CC[C@@H]21	6.7
COc1ccc2c3c([nH]c2c1)[C@H](CO)N(C(=O)Nc1c(C)noc1C)CC31CN(CC2CC2)C1	12.7
O=C(C[C@@H]1CC[C@@H]2[C@H](COC[C@H](O)CN2C(=O)Nc2ccc(C(F)(F)F)cc2)O1)NCC1CCCCC1	-100.8*!
O=C(C[C@@H]1C=C[C@H](NC(=O)Nc2ccccc2F)[C@H](CO)O1)NCc1ccccc1	-2.9
COc1ccc(NC(=O)Nc2ccc3c(c2)C(=O)N([C@H](C)CO)C[C@H](C)[C@H](CN(C)Cc2ccc(C(F)(F)F)cc2)OCCCC[C@@H](C)O3)cc1	11.8
COc1ccc(-c2ccc3c(c2)[C@H]2[C@H](CCN2C(=O)c2ccccc2F)[C@H](CO)N3C)cc1	-11.8
COc1ccc(CN(C)C[C@@H]2Oc3c(NC(=O)Nc4ccc(C(F)(F)F)cc4)cccc3C(=O)N([C@@H](C)CO)C[C@H]2C)cc1	14.9
O=C(Nc1ccc(C(F)(F)F)cc1)N1C[C@@H]2N[C@H](C1)C2c1ccc(-c2cccc(F)c2)cc1 (some centres undefined)	-99.4*
